In the library only some 28% were active in any assay of this set; here they are far more common.
Mac1 fbg inh – inhibitors of CD11b/CD18 adhesion to fibrinogen, primary screen, K562 cells, luminescence; Integrin beta-2 (Homo sapiens) + Integrin alpha-M (Homo sapiens), P05107+P11215; ATPlite luminescence; Mn2+ added to activate the integrin; inhibition, % at 10 µM; hit rate 0.54% among 93,000;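 active = primary inhibition of 50% or more at 10 µM, then 40% or more on retest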
CYP2C19 act – human CYP2C19 activators, primary screen, biochemical, luminescence. 96,000 tested, under 10 active. AID 1025, 2008. activation factor at 5 µM. recombinant CYP2C19, luciferin-H EGE luminescence; stronger effect = higher value; 0 = fully inhibited enzyme, 1 = untreated enzyme. Cytochrome P450 2C19 (Homo sapiens), P33261;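 active = activation factor of at least 2 at 5 µM in the primary screen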
Target sequence (P33261 whole entry, looked up): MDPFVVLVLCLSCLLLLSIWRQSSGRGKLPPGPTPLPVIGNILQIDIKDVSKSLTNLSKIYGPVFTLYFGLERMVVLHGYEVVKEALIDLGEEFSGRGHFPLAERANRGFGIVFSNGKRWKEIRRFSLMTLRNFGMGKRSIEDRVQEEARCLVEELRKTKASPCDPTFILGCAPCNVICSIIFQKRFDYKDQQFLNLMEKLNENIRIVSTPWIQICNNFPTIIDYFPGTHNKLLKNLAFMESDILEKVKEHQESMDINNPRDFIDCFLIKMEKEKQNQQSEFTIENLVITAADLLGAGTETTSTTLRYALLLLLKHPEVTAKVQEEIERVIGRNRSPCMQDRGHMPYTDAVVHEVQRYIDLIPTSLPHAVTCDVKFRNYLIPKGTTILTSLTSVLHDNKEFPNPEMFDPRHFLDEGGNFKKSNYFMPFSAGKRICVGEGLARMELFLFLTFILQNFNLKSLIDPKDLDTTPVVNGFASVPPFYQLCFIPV
CD11b adhes enh – enhancers of CD11b/CD18 adhesion to fibrinogen, primary screen, K562 cells, luminescence; Integrin beta-2 (Homo sapiens) + Integrin alpha-M (Homo sapiens), P05107+P11215; ATPlite luminescence; activation, % at 10 µM; hit rate 0.07% among 93,000;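 active = 10 µM primary screen giving 50% or more activity, confirmed by 40% or more on retest at that dose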
CYP2C19 inhib – blockers of cytochrome P450 2C19 activity – biochemical, luminescence, ADME assay, primary screen | P33261 | CYP2C19 Supersomes, luciferin-H EGE luminescence, 30 min | inhibition, % at 5 µM | hit rate 21% among 96,000;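 active = CYP2C19 inhibition above a set limit at 5 µM in the primary screen, cut at about 50% in these data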
CYP2C9 act – human CYP2C9 activators, primary screen, biochemical, luminescence; hit rate 1.4% among 96,000; recombinant CYP2C9, luciferin-H conversion; stronger effect = higher value; factor 1 = untreated enzyme, 0 = blocked; activation factor at 5 µM; Cytochrome P450 2C9 (Homo sapiens), P11712;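 active = activation factor of 2 or more for CYP2C9 at a 5 µM dose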
CYP2C9 inhib – blockers of cytochrome P450 2C9 activity – biochemical, luminescence, ADME assay, primary screen | CYP2C9 Supersomes, luciferin-H conversion | hit rate 20% among 96,000 | P11712 | AID 777, 2007 | inhibition, % at 5 µM;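 active = blocking of liver enzyme CYP2C9 beyond about 50% at 5 µM, limit read from the data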
Of the large screens only hits and unclear results are named; the others gave an inactive call.

CCOC(=O)CSC1=C(C#N)C(c2ccccc2Cl)C(C(=O)OC)C(=O)N1 (centres undefined)	CYP2C19 inhib 59, CYP2C9 inhib 65
O=C(CSc1ccc(Br)cc1)Nc1ccccc1Oc1ccccc1	none (no result: CYP2C19 act, CYP2C19 inhib, CYP2C9 act, CYP2C9 inhib)
CCOC(=O)c1c(C)[nH]sc1=S	none
O=C(CN1C(=O)CSc2ccccc21)N1CCc2ccccc21	CYP2C19 inhib 82
CC(C)Cc1nnc(NC(=O)CSc2ccccn2)s1	CYP2C19 inhib 56
CC(=O)n1cc(-c2ccncc2)c2ccccc21	CYP2C19 inhib 80, CYP2C9 inhib 79
O=C(NCCc1ccc(Cl)cc1)C1CCN(C(=O)c2sccc2-n2cccc2)CC1	CYP2C9 inhib 52.2
Cc1ccc(Nc2nc(CSc3nnnn3C)cs2)cc1	CYP2C19 inhib 70, CYP2C9 act 2.8
O=C1CC(NCc2ccc3c(c2)OCO3)C(=O)N1CCc1ccccc1 (centres undefined)	CYP2C19 inhib 75
O=S(=O)(NCc1ccccc1)c1ccc2c(c1)OCCO2	none
O=C1C(Cl)=C(N2CCN(Cc3ccccc3)CC2)C(=O)N1Cc1ccccc1	CYP2C9 inhib 54.6 (no result: Mac1 fbg inh, CD11b adhes enh)
CN(C)S(=O)(=O)c1ccc(Cl)c(NC(=O)COC(=O)CCSc2ccccc2)c1	none (no result: CYP2C19 act, CYP2C19 inhib, CYP2C9 act, CYP2C9 inhib)
Nc1nc(N2CCOCC2)nc(N(c2ccccc2)c2ccccc2)n1	none
Cc1cc(C(=O)CSc2nnc(-c3ccco3)o2)c(C)n1Cc1ccco1	none
Cc1csc(NC(=O)CSc2nc3ccccc3c(=O)[nH]2)n1	CYP2C9 inhib 55
N#Cc1cccc(Cn2nnc(-c3ccccc3)n2)c1	CYP2C19 inhib 69
O=C(NNc1ncc(C(F)(F)F)cc1Cl)c1c(Cl)cccc1Cl	CYP2C9 act 2.4
O=C(CC1C(=O)NC2CCCCC2N1C(=O)c1ccc(F)cc1)Nc1ccccc1 (centres undefined)	CYP2C9 inhib 56
O=C1c2ccsc2SCCN1Cc1ccc(Cl)cc1	CYP2C19 inhib 58
O=S(=O)(N1CCOCC1)n1c(Cc2ccccc2)nc2ccccc21	CYP2C19 inhib 75.0 (no result: Mac1 fbg inh, CD11b adhes enh)
COC(=O)c1ccccc1NC(=O)N1CCN(S(=O)(=O)c2ccc(Cl)cc2)CC1	none
CC(Oc1ccc(Cl)cc1Cl)c1nc(-c2ccc(NC(=O)c3ccco3)cc2)no1 (centres undefined)	CYP2C9 inhib 54
CCc1c(C)nc2ncnn2c1NCCc1ccccc1	CYP2C19 inhib 64 (no result: Mac1 fbg inh, CD11b adhes enh)
CCCOC(=O)C1[C@H]2C(=O)N(CC3CCCO3)C[C@]23C=C[C@H]1O3 (some centres undefined)	none
COCC(O)CSc1nc(C)[nH]c1[N+](=O)[O-] (centres undefined)	none
CSc1nc2ccc(S(=O)(=O)NC3CCCCC3)cc2s1	CYP2C19 inhib 74
COc1ccc(CN2CCSCC2)cc1O	none
CCN(CC)CCC(=O)Nc1ccc2c(c1)N(C(=O)CN(CC)CC)c1ccccc1CC2	none (no result: Mac1 fbg inh, CD11b adhes enh)
O=S1(=O)N=C(Oc2ccccc2)c2ccccc21	none
Cc1cc(Cl)ccc1OCC(=O)NCc1ccncc1	CYP2C19 inhib 95, CYP2C9 inhib 82 (no result: Mac1 fbg inh, CD11b adhes enh)
O=C(CCCc1nc(-c2ccccc2Cl)no1)NCc1cccnc1	CYP2C19 inhib 61
C=CCNc1nc(N2CCCC2)nc2ccccc12	none
CCc1cc2c(NCc3ccco3)ncnc2s1	CYP2C19 inhib 50
Cn1ccnc1SCc1cn2cc(Br)ccc2n1	CYP2C19 inhib 64.8
CCOc1ccccc1CNC(=O)Cn1c(=O)oc2ccccc21	none
CSCC[C@H](NC(=O)CC(C)(C)C)c1nc2ccccc2[nH]1	none (no result: Mac1 fbg inh, CD11b adhes enh)
CCOC(=O)N1CCC(c2cc(=O)n3[nH]cc(C(=O)OC)c3n2)CC1	CYP2C9 inhib 62
CC1CCCCN1C(=O)c1cnn2c(C(F)(F)F)cc(-c3ccco3)nc12 (centres undefined)	none
COc1ccc(S(=O)(=O)Nc2ccc3c(c2)OCCO3)cc1Cl	CYP2C19 inhib 99, CYP2C9 inhib 93
CC(NC(=O)CCCCCN1C(=O)c2ccccc2C1=O)c1ccc2c(c1)CCCC2 (centres undefined)	CYP2C9 inhib 91.5
CCn1c(=O)n(-c2ccc(Cl)cc2)c(=O)c2c3c(sc21)COC(C)(C)C3	none (no result: Mac1 fbg inh, CD11b adhes enh)
C=CCOC(=O)/C(=C\c1cccc2ccccc12)NC(=O)c1ccccc1	CYP2C19 inhib 82, CYP2C9 inhib 78 (no result: Mac1 fbg inh, CD11b adhes enh)
Cc1cc(C)n(S(=O)(=O)/C=C/c2ccccc2)n1	CYP2C19 inhib 74
O=C(Nc1ccc2c(c1)OCO2)C1CCCN1C(=O)OCc1ccccc1 (centres undefined)	CYP2C19 inhib 99, CYP2C9 inhib 81
CCCCCc1nc2c(C#N)c(-c3ccc(Cl)cc3)ccn2n1	CYP2C9 inhib 58 (no result: Mac1 fbg inh, CD11b adhes enh)
COc1ccc(CNCC(O)(c2ccccc2)c2ccc(Cl)cc2)cc1 (centres undefined)	CYP2C19 inhib 81.8, CYP2C9 inhib 57.6
CCC(Sc1nncn1C)C(=O)Nc1ccccc1OC (centres undefined)	none
CCOc1ccc(NS(=O)(=O)c2cc(NC(=O)c3cccc(C)c3)ccc2Cl)cc1	none (no result: CYP2C19 act, CYP2C19 inhib, CYP2C9 act, CYP2C9 inhib)
CN(C)C(C(=O)NC1CCCCC1)c1ccc(Cl)cc1 (centres undefined)	CYP2C19 inhib 56
COc1ccc(NC(=O)CSc2nc(NS(=O)(=O)c3ccccc3)cc(=O)[nH]2)cc1	none
COc1ccc(S(=O)(=O)N2CCC(C(=O)Nc3ccc4c(c3)OCCO4)CC2)cc1OC	none
Cc1ccc(-c2noc(CSc3nnnn3C3CCCCC3)n2)cc1	none
COc1cnc(-c2ccccn2)nc1Sc1cccc(Cl)c1	none (no result: Mac1 fbg inh, CD11b adhes enh)
CCOc1ccc2nc(NC(=O)CSC3=NCCS3)sc2c1	none
COc1cccc(-n2cnc3cccc(N)c32)c1	CYP2C9 act 2.3
COc1cccc(OC)c1NC(=O)Cc1nn(C)c(=O)c2ccccc12	none
COc1cccc(NC(=O)Cn2nnc(-c3ccccc3N)n2)c1	CYP2C19 inhib 51.9
Cc1ccccc1CS(=O)(=O)Cc1ccc(C(=O)NCCCN2CCCC2=O)o1	none
COC(=O)c1cc2oc3ccccc3c2n1CC(=O)N1CCCc2ccccc21	none
CCOC(=O)c1sc(C)c2c(=O)n(CCc3ccccc3)nnc12	none
CC1(C)Cc2noc(N)c2C(C)(C)N1OC(=O)c1cccs1	CYP2C19 inhib 98, CYP2C9 inhib 83
CCOC(=O)Cc1csc(NC(=O)C2CCCCC2C(=O)O)n1 (centres undefined)	none
COc1cc(C(=O)Nc2sc3c(c2C#N)CCN(C(C)=O)C3)cc(OC)c1OC	none
O=C(c1ccc(Cl)c(Cl)c1)c1cnc(Nc2ccccc2)s1	none

Screening results deposited in PubChem BioAssay by Sanford-Burnham Center for Chemical Genomics.
